The source made the active and inactive calls. Rule for the calls: active = hit-call score of the fitted dose curve at least 0.9, where 1 is the maximum; inactive = score below 0.9.
Assays:
[1] = read-out: Interleukin-1 alpha (IL1a), IL1A (gene 3552); assay: BSK_KF3CT_IL1a: BioMAP Diversity Plus: KF3CT Assay for Interleukin-1 alpha (IL1a) Biomarker Activity (AID 2283070); settings: primary human keratinocytes with fibroblasts; actives raise or lower the signal
Outline: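 Readout is IL-1a level by ELISA, compared bidirectionally with DMSO as baseline. Cells: human keratinocytes co-cultured with foreskin fibroblasts, harvested 24 h post-dose.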

[2] = read-out: TIMP metallopeptidase inhibitor 2 (TIMP2), TIMP2 (gene 7077); assay: BSK_KF3CT_TIMP2: BioMAP Diversity Plus: KF3CT Assay for TIMP metallopeptidase inhibitor 2 (TIMP2) Biomarker Activity (AID 2283071); settings: primary human keratinocytes with fibroblasts; actives raise or lower the signal
Outline: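 TIMP-2 measured by ELISA at 24 h in human keratinocyte/fibroblast primary co-cultures exposed to chemicals. Both increases and decreases were fitted against DMSO. Parallel cultures were stained with SRB for total protein as an overt-cytotoxicity check.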

[3] = read-out: Transforming growth factor beta 1 (TGFb1), TGFB1 (gene 7040); assay: BSK_KF3CT_TGFb1: BioMAP Diversity Plus: KF3CT Assay for Transforming growth factor beta 1 (TGFb1) Biomarker Activity (AID 2283072); settings: primary human keratinocytes with fibroblasts; actives raise or lower the signal
Outline: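 ELISA quantifies TGF-b1 at 24 h post-dose in a primary human skin co-culture of keratinocytes and fibroblasts, with gain or loss judged against DMSO. Parallel SRB total-protein staining flags overt cytotoxicity.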

[4] = read-out: C-C motif chemokine 2 (Homo sapiens) (UniProt P13500); assay: BSK_KF3CT_MCP1: BioMAP Diversity Plus: KF3CT Assay for Monocyte Chemoattractant Protein 1 (MCP1/CCL2) Biomarker Activity (AID 2283073); settings: primary human keratinocytes with fibroblasts; actives raise or lower the signal
Outline: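 Human keratinocyte–foreskin fibroblast co-culture; MCP-1 measured by ELISA 24 h after dosing. Bidirectional fit vs DMSO; cytotoxicity tracked by SRB total protein in parallel cultures.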

[5] = read-out: Matrix Metallopeptidase 9 (MMP9), MMP9 (gene 4318); assay: BSK_KF3CT_MMP9: BioMAP Diversity Plus: KF3CT Assay for Matrix Metallopeptidase 9 (MMP9) Biomarker Activity (AID 2283074); settings: primary human keratinocytes with fibroblasts; actives raise or lower the signal
Outline: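 Values come from bidirectional fitting relative to DMSO of MMP-9 levels, which were measured by ELISA. Measurements were taken 24 h after chemical dosing of a keratinocyte and foreskin fibroblast co-culture.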

[6] = read-out: urokinase plasminogen activator (uPA), PLAU (gene 5328); assay: BSK_KF3CT_uPA: BioMAP Diversity Plus: KF3CT Assay for urokinase plasminogen activator (uPA) Biomarker Activity (AID 2283075); settings: primary human keratinocytes with fibroblasts; actives raise or lower the signal
Outline: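 Values derive from bidirectional fitting against DMSO controls. Keratinocyte/foreskin fibroblast co-cultures received chemical; 24 h later uPA was detected by ELISA, with SRB total-protein staining in parallel wells for overt cytotoxicity.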

CD40, CD40 (gene 958) [7] = assay: BSK_LPS_CD40: BioMAP Diversity Plus: LPS Assay for CD40 Biomarker Activity (AID 2283076); settings: primary human HUVEC with PBMC; actives raise or lower the signal
Outline: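 HUVEC plus PBMC co-culture stimulated with LPS; CD40 quantified by ELISA 24 h after compound dosing. Fitting was bidirectional relative to DMSO. SRB staining of parallel cultures flagged overt cytotoxicity.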

[8] = read-out: E-selectin (Homo sapiens) (UniProt P16581); assay: BSK_LPS_Eselectin: BioMAP Diversity Plus: LPS Assay for Eselectin Biomarker Activity (AID 2283077); settings: primary human HUVEC with PBMC; actives raise or lower the signal
Outline: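 Human umbilical vein endothelial cells co-cultured with PBMC under LPS stimulation; cell-surface E-selectin measured by ELISA 24 h after dosing. Change in either direction versus DMSO, with SRB total-protein staining in parallel cultures for cytotoxicity.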

[9] = read-out: Interleukin-8 (IL8), CXCL8 (gene 3576); assay: BSK_LPS_IL8: BioMAP Diversity Plus: LPS Assay for Interleukin-8 (IL8) Biomarker Activity (AID 2283078); settings: primary human HUVEC with PBMC; actives raise or lower the signal
Outline: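 Human umbilical vein endothelial cells co-cultured with PBMC, LPS-stimulated, exposed to compound for 24 h. IL-8 quantified by ELISA; fitted in both directions against DMSO, with SRB total-protein staining of parallel cultures for cytotoxicity.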

[10] = BSK_LPS_SRB: Viability Assessment in the BioMAP Diversity Plus: LPS Assay (AID 2283079); settings: primary human HUVEC with PBMC;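 note: total protein by sulforhodamine B absorbance as a cytotoxicity measure; measured one day after compound addition; fitted in both directions against DMSO so loss or gain of signal counts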
Outline: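 Co-culture of human umbilical vein endothelial cells and PBMC, read 24 h after dosing. Total protein by 0.1% SRB staining after 10% TCA fixation, absorbance at 560 nm; bidirectional fit against DMSO.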

[11] = read-out: Interleukin-1 alpha (IL1a), IL1A (gene 3552); assay: BSK_LPS_IL1a: BioMAP Diversity Plus: LPS Assay for Interleukin-1 alpha (IL1a) Biomarker Activity (AID 2283080); settings: primary human HUVEC with PBMC; actives raise or lower the signal
Outline: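 Human umbilical vein endothelial cells co-cultured with PBMC and stimulated with LPS; IL-1a measured by ELISA 24 h after dosing. Bidirectional fitting against DMSO; cytotoxicity checked by SRB staining in parallel cultures.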

[12] = read-out: Monocyte Chemoattractant Protein-1 (MCP1), CCL2 (gene 6347); assay: BSK_LPS_MCP1: BioMAP Diversity Plus: LPS Assay for Monocyte Chemoattractant Protein-1 (MCP1) Biomarker Activity (AID 2283081); settings: primary human HUVEC with PBMC; actives raise or lower the signal
Outline: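 Human umbilical vein endothelial cells co-cultured with PBMC, LPS-stimulated; secreted MCP-1 measured by ELISA 24 h after compound addition. Bidirectional curve fitting against DMSO baseline; SRB total-protein staining in parallel cultures for cytotoxicity.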

[13] = BSK_LPS_PGE2: BioMAP Diversity Plus: LPS Assay for Prostaglandin E2 (PGE2) Biomarker Activity (AID 2283082); settings: primary human HUVEC with PBMC; actives raise or lower the signal;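 for AC50: secreted prostaglandin E2 measured by ELISA in LPS-stimulated co-culture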
Outline: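 PGE2 release measured by ELISA in an LPS-activated co-culture of human umbilical vein endothelial cells and peripheral blood mononuclear cells, read at 24 h post-dosing. DMSO served as baseline for bidirectional curve fitting.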

[14] = read-out: Macrophage colony-stimulating factor (MCSF), CSF1 (gene 1435); assay: BSK_LPS_MCSF: BioMAP Diversity Plus: LPS Assay for Macrophage colony-stimulating factor (MCSF) Biomarker Activity (AID 2283083); settings: primary human HUVEC with PBMC; actives raise or lower the signal
Outline: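 HUVEC–PBMC co-culture, M-CSF measured by ELISA 24 h after chemical dosing. Fitted in both directions relative to DMSO as negative control; overt cytotoxicity assessed by SRB total-protein staining in parallel cultures.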

[15] = read-out: Tumor necrosis factor (Homo sapiens) (UniProt P01375); assay: BSK_LPS_TNFa: BioMAP Diversity Plus: LPS Assay for Tumour Necrosis Factor alpha (TNFa) Biomarker Activity (AID 2283085); settings: primary human HUVEC with PBMC; actives raise or lower the signal;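 for AC50: TNFa protein level quantified by ELISA in the co-culture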
Outline: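 TNFa was quantified by ELISA in LPS-activated co-cultures of human endothelial cells and PBMC, 24 h post-dosing. Both increases and decreases versus DMSO were fitted.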

[16] = read-out: Vascular cell adhesion molecule 1 (VCAM1), VCAM1 (gene 7412); assay: BSK_LPS_VCAM1: BioMAP Diversity Plus: LPS Assay for Vascular cell adhesion molecule 1 (VCAM1) Biomarker Activity (AID 2283086); settings: primary human HUVEC with PBMC; actives raise or lower the signal
Outline: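 VCAM-1 quantified by ELISA in an LPS-activated co-culture of human endothelial cells and peripheral blood mononuclear cells, read 24 h post-treatment. Fitted in both directions versus DMSO; parallel SRB staining flags overt cytotoxicity.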

CD38, CD38 (gene 952) = assay: BSK_SAg_CD38: BioMAP Diversity Plus: SAg Assay for CD38 Biomarker Activity (AID 2283087); settings: primary human HUVEC with PBMC; actives raise or lower the signal
Outline: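 CD38 quantified by ELISA (fluorescence) in a superantigen-activated endothelial cell–PBMC co-culture at 24 h post-dose. Activity fitted in both directions relative to DMSO; parallel SRB and Alamar Blue cytotoxicity read-outs.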

CD40, CD40 (gene 958) [17] = assay: BSK_SAg_CD40: BioMAP Diversity Plus: SAg Assay for CD40 Biomarker Activity (AID 2283088); settings: primary human HUVEC with PBMC; actives raise or lower the signal
Outline: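 HUVEC plus PBMC co-culture, superantigen-activated, with CD40 read by ELISA 24 h after dosing. Curves fitted in both directions against DMSO. Overt cytotoxicity checked by parallel SRB total-protein staining.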

CD69, CD69 (gene 969) = assay: BSK_SAg_CD69: BioMAP Diversity Plus: SAg Assay for CD69 Biomarker Activity (AID 2283089); settings: primary human HUVEC with PBMC; actives raise or lower the signal;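 for AC50: cell surface CD69 protein quantified by ELISA with fluorescence detection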
Outline: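 Values derive from bidirectional fitting relative to DMSO vehicle. Cells: umbilical vein endothelium plus peripheral blood mononuclear cells, treated 24 h before fluorescent ELISA for CD69.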

[18] = read-out: Tissue Factor, F3 (gene 2152); assay: BSK_LPS_TissueFactor: BioMAP Diversity Plus: LPS Assay for Tissue Factor Biomarker Activity (AID 2283084); settings: primary human HUVEC with PBMC; actives raise or lower the signal
Outline: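 Human umbilical vein endothelial cells co-cultured with PBMC were dosed with compound. Cell-surface CD142 was measured by ELISA 24 h later. Activity was fitted bidirectionally against DMSO, with SRB total-protein staining in parallel cultures for cytotoxicity.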

Measured: AC50

Sequence of E-selectin (Homo sapiens) (P16581 whole entry, looked up): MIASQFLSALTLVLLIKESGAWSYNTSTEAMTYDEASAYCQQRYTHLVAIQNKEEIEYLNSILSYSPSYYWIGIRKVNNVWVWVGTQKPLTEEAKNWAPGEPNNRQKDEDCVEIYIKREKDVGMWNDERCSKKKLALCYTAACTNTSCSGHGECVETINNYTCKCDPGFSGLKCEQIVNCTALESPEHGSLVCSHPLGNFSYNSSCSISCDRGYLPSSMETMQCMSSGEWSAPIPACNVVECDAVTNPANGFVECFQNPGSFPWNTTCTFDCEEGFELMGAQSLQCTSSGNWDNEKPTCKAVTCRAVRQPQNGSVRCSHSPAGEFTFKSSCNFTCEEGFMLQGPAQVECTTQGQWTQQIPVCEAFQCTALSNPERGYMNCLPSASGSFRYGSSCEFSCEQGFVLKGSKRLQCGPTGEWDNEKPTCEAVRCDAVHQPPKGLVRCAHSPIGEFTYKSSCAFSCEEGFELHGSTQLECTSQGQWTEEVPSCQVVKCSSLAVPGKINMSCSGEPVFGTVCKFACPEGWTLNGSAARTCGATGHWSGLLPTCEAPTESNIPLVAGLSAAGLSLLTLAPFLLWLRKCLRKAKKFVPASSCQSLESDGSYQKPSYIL
Sequence of Tumor necrosis factor (Homo sapiens) (P01375 whole entry, looked up): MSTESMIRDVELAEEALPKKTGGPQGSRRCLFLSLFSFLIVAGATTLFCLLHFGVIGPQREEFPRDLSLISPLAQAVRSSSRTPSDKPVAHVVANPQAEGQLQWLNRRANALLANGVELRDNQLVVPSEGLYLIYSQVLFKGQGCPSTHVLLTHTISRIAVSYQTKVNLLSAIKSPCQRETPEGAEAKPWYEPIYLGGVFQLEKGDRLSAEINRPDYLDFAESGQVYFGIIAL

Cc1cc(C2CC2)nc(Nc2ccccc2)n1
active: CD40, CD40 (gene 958) [7] 14.8 µM | [10] 24.7 µM | [13] 7.61 µM | [14] 20.3 µM | [16] 15.7 µM | CD40, CD40 (gene 958) [17] 16.2 µM | CD69, CD69 (gene 969) 28.2 µM
not listed: [18]
inactive: all other assays above

CCOP(=O)(NC(C)C)Oc1ccc(SC)c(C)c1 (configuration not stated)
not listed: [18]
inactive: all other assays above

CCc1cccc(C)c1N(C(=O)CCl)C(C)COC (configuration not stated)
active: CD40, CD40 (gene 958) [7] 17.5 µM | [15] 13.1 µM | [16] 14.2 µM
not listed: CD69, CD69 (gene 969)
inactive: all other assays above

Reference: PubChem BioAssay (EPA / NIEHS)
